This is an account of results in PubChem BioAssay.

Assay [1] deals with Aerobactin synthetase IucA (Klebsiella pneumoniae). The experiment in a line: IucA aerobactin synthetase inhibitors, biochemical, Tocris library, absorbance (AID 1345561).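 Note: 100% = enzyme without compound and 0% = no enzyme.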 The settings on record: purified IucA enzyme assay, absorbance (OD) read-out; stronger effect = lower value;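 tested at 8 µM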.
The nature of assay [2]: sensitizers of A549 cells to miR-34 induction, primary screen, imaging, A549 dox-inducible miR-34, nuclei and caspase counts (AID 1347080;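 active = compounds whose cell count with miR-34 switched on is under 0.7 times the count with it off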). The settings on record: A549 miR-34 inducible, Hoechst nuclei count, 48 h.
Assay [3] is described as follows: viability rescue of complex I mutant cybrids, primary screen, cell-based, galactose medium, ATP luminescence (AID 1645843;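 active = z-score of at least 1.8 in each of two replicates, scored against plate mean and spread of sample wells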;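 note: positive z means more ATP and so rescue of galactose-driven cybrid death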). The settings on record: complex I mutant cybrid cells, 72 h, stronger effect = higher value.
Assay [4] is described as follows: inhibitors of Cryptococcus chitosan production, flow cytometry, Cibacron Brilliant Red staining (AID 1347148).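 Note: compound exposure lasted three days at 37 degrees C.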 The settings on record: Cryptococcus neoformans chitosan, stronger effect = lower value; at 10 µM unless noted. In general terms: A flow cytometer gives signals particle by particle.
Assay [5] is described as follows: modifiers of HSF1 nuclear foci, imaging, Selleck Cancer Library (AID 1347162; in the data active = plate-normalised HSF1 focus index below about 0.46). The settings on record: human cells, at 10 µM; SSMD: measured here: HSF1 foci SSMD mean; cell count: measured here: cell number; plate-normalised HSF1 focus index: stronger effect = lower value.
A short description of assay [6]: hESC survival regulators, cell-based (AID 493140).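 Note: cells exposed to compounds for four days before counting.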 The settings on record: human embryonic stem cell survival screen; stronger effect = higher value.
A short description of assay [7]: liver-stage malaria parasite growth inhibition, primary screen, cell-based, HepG2, luciferase luminescence, HepG2 viability (AID 624349; in the data active = parasite load remaining mostly below about 12%, no sharp cut-off; inactive = mostly above about 10%;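 note: 100% = mean of DMSO negative control wells on the same plate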). Particulars: P. berghei liver stage in HepG2, luciferase luminescence, concentration not given here; parasite load remaining: stronger effect = lower value; viability: measured here: HepG2 viability without parasites.
Assay [8] in a line: survival rescue of mitochondrial mutant cells in low glucose, primary screen, MELAS cybrids, Rieske KO mouse fibroblasts, CellTiter-Glo (AID 1508586;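 active = mean z-score across replicates of 1.96 or higher in either the MELAS or the Rieske mutant cell line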;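 note: z relative to plate mean and SD of compound and empty wells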).
The mark [9] stands for this setting: stronger effect = lower value, cell number ratio, induced over uninduced.
Setting [10] is: measured here: relative caspase fold change +Dox/-Dox.
The mark [11] stands for this setting: measured here: total cells with miR-34 induction, stronger effect = lower value.
Where [12] appears, read: measured here: total cells without miR-34 induction.

Where “and” joins values, the source holds several entries; their conditions need not be identical. Identical values can stand only once. Calls of active or inactive are those of the source. Unless noted, the rule behind the calls is not given here.

With `COc1ccccc1C1(O)CCN(CCCn2c3ccccc3c3ccccc32)CC1`, the remaining activity (as a rule, the signal under treatment as a percentage of the control signal) in assay [1] is 91.1% (inactive). Also, the fold change was 0.694 (active) in assay [2] (setting [9]) and 1.55 in assay [2] (setting [10]). In addition, the cell count amounted to 323 in assay [2] (setting [11]) and 466 in assay [2] (setting [12]). The z-score in assay [3] is -0.705 (inactive).

As for `C1CCC2(CC1)CCNCC2`, the remaining activity in assay [1] was 105% (inactive). For the same compound, the fold change in assay [2] (setting [9]) was 0.955 (inactive); in assay [2] (setting [10]), 1.56. The figures for the cell count in assay [2] (setting [11]) and in assay [2] (setting [12]) were 9280 and 9730, respectively. In addition, the z-score in assay [3] was 0.34 (inactive).

For the compound `Clc1cccc(C=NC=Nc2cccc(Cl)c2)c1`, the remaining activity in assay [1] was 117% (inactive). Also, the values for the fold change in assay [2] (setting [9]) and in assay [2] (setting [10]) were 0.902 (inactive) and 0.788, respectively. In addition, the cell count in assay [2] (setting [11]) was 8200; in assay [2] (setting [12]), 9090. Besides, in assay [3], the z-score was 0.99 (inactive).

Take `Cc1c(C(=O)NN2CCOCC2)nn(-c2ccc(Cl)cc2Cl)c1-c1ccc(I)cc1`: in assay [1], the remaining activity was 115% (inactive). The fold change in assay [2] (setting [9]) was 0.846 (inactive); in assay [2] (setting [10]), 0.864. Moreover, the cell count in assay [2] (setting [11]) stood at 8280; in assay [2] (setting [12]), 9790. Also, the z-score in assay [3] is -0.285 (inactive).

Turning to `COC(=O)C1=C(C)NC(C)=C(C(=O)OCCCN2CCC(c3ccccc3)(c3ccccc3)CC2)[C@H]1c1cccc([N+](=O)[O-])c1`, in assay [1], the remaining activity was 116% (inactive). The figures for the fold change in assay [2] (setting [9]) and in assay [2] (setting [10]) were 0.98 (inactive) and 1.09, respectively. The cell count came out at 562 in assay [2] (setting [11]), 574 in assay [2] (setting [12]) and 6310 in assay [5]. For the same compound, in assay [4], the fold fluorescence is 5.27 [at 82 µM] (inactive). Further, the SSMD in assay [5] was -1.25. In addition, the plate-normalised HSF1 focus index in assay [5] is 0.927 (inactive). The z-score in assay [3] was -0.83 (inactive).

`CCN(CC)CCOC(=O)C1(c2ccc([N+](=O)[O-])cc2)CCCC1`: the survival in assay [6] was 10.9 (inactive). The parasite load remaining in assay [7] was 105% (inactive). Further, the viability (commonly the share of living cells, or the viability signal relative to a control) in assay [7] came to 84.2%. For the same compound, the remaining activity in assay [1] was 78.5% (inactive). The fold change in assay [2] (setting [9]) is 0.929 (inactive) and 1.02 (inactive); in assay [2] (setting [10]), 1.89 and 0.688. The cell count in assay [2] (setting [11]) was 8310 and 8650; in assay [2] (setting [12]), 8940 and 8460. Also, the z-score is 0.368 (inactive) in assay [8] (MELAS cybrid survival, CellTiter-Glo 48 h, stronger effect = higher value); -0.484 in assay [8] (Rieske KO mouse fibroblast survival, CellTiter-Glo 72 h); -1.09 (inactive) in assay [3].
